Test results reported in PubChem BioAssay (EPA / NIEHS).
Results filed as inconclusive are left out. Activity calls are given as the source filed them. The calls were made as follows, unless noted: active = hit-call score of the fitted dose curve at least 0.9, where 1 is the maximum; inactive = score below 0.9.

Key:
[1] = target: Glucocorticoid receptor (Homo sapiens) (UniProt P04150); assay: ATG_GR_TRANS: Attagene TRANS-FACTORIAL HepG2 Assay for human Glucocorticoid Receptor (GR) (AID 2282978; active = hit-call score of the fitted dose curve at least 0.9, where 1 is the maximum;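 also: activators score as hits since higher reporter transcript over DMSO is fitted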); conditions: HepG2 Attagene TRANS GR reporter, mRNA transcription
Chain of Glucocorticoid receptor (Homo sapiens) (P04150 whole entry, looked up): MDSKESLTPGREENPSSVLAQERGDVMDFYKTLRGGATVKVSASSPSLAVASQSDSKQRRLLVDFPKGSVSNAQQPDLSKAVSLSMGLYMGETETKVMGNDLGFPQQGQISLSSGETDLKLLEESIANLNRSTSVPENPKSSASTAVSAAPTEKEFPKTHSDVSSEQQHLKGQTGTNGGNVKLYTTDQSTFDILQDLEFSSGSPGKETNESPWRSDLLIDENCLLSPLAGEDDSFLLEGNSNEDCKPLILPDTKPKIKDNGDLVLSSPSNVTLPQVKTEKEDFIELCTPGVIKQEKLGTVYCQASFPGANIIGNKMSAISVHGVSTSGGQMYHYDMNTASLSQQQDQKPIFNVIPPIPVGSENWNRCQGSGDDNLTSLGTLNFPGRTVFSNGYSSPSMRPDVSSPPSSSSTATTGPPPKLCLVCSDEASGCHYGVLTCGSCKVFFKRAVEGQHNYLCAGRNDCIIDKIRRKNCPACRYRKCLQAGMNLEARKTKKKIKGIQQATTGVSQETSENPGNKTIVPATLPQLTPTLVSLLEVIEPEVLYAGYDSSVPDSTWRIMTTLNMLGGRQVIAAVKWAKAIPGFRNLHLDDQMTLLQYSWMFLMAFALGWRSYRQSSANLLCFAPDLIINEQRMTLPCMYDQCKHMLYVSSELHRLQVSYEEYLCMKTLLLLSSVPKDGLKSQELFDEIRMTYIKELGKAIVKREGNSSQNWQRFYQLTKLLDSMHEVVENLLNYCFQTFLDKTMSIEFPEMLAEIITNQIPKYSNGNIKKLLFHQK
Method in brief: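 After 24 h incubation with test chemical, transfected HepG2 cells were lysed for RNA; reporter cDNA was amplified, FAM-labelled, HpaI-digested and sized on a capillary analyser. Signal gain relative to DMSO was scored.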

[2] = target: Oxysterols receptor LXR-beta (Homo sapiens) (UniProt P55055); assay: ATG_LXRb_TRANS: Attagene TRANS-FACTORIAL HepG2 Assay for human Liver X Receptor beta (LXRb) (AID 2282981; active = hit-call score of the fitted dose curve at least 0.9, where 1 is the maximum); conditions: HepG2 Attagene TRANS GAL4-LXRb reporter, mRNA
Chain of Oxysterols receptor LXR-beta (Homo sapiens) (P55055 whole entry, looked up, the tested form may be a part): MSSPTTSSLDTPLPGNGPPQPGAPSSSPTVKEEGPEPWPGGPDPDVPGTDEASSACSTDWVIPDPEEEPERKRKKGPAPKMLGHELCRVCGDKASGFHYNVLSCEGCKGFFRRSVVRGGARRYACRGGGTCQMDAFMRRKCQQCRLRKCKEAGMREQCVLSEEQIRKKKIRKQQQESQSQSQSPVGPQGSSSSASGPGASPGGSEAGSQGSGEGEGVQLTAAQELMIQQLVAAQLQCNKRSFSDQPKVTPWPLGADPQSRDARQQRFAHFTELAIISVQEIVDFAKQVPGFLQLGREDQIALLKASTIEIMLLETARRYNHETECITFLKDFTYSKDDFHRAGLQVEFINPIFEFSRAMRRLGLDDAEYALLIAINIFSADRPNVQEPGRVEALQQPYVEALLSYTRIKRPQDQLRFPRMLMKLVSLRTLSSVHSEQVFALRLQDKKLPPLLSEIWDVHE
Method in brief: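 Readout: fluorescent reporter mRNA fragments resolved by capillary electrophoresis after RT-PCR. System: transiently transfected human HepG2, exogenous LXRb-Gal4 chimera driving GAL4-UAS reporter, 24 h dosing. Activity fitted upward against DMSO baseline.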

[3] = target: Transcriptional activator Myb (Homo sapiens) (UniProt P10242); assay: ATG_Myb_CIS: Attagene CIS-FACTORIAL HepG2 Assay for human Myeloblastosis (Myb) Proto-Oncogene Transcription Factor (AID 2282986); conditions: HepG2 Attagene CIS-FACTORIAL Myb reporter transcription; actives raise or lower the signal
Chain of Transcriptional activator Myb (Homo sapiens) (P10242 whole entry, looked up): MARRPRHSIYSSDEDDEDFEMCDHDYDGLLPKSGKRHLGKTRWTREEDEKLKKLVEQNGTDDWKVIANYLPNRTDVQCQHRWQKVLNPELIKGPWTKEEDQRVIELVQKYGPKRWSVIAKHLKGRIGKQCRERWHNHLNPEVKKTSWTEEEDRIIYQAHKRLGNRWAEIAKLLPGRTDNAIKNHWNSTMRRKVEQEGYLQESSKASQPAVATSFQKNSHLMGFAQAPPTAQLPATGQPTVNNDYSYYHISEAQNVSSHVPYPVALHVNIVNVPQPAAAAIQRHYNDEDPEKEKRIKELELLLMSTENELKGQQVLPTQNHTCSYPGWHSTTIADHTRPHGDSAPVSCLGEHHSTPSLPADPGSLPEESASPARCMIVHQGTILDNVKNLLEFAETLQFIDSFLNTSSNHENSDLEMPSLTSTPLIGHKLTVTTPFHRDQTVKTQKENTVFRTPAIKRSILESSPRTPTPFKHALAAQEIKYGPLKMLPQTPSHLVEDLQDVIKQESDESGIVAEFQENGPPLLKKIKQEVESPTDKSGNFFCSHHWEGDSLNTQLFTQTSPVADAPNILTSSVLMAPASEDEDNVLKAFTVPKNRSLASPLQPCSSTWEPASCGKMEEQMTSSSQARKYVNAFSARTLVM
Method in brief: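 After 24 h of compound dosing, total RNA from transfected HepG2 cells is reverse-transcribed and the reporter sequences amplified, labeled and separated by capillary electrophoresis. Values come from bidirectional fitting against DMSO.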

[4] = target: Nuclear respiratory factor 1 (Homo sapiens) (UniProt Q16656); assay: ATG_NRF1_CIS: Attagene CIS-FACTORIAL HepG2 Assay for human Nuclear Respiratory Factor 1 (NRF1) Orphan Gene (AID 2282987); conditions: HepG2 NRF1 cis-element reporter, Attagene multiplex; actives raise or lower the signal
Chain of Nuclear respiratory factor 1 (Homo sapiens) (Q16656 whole entry, looked up): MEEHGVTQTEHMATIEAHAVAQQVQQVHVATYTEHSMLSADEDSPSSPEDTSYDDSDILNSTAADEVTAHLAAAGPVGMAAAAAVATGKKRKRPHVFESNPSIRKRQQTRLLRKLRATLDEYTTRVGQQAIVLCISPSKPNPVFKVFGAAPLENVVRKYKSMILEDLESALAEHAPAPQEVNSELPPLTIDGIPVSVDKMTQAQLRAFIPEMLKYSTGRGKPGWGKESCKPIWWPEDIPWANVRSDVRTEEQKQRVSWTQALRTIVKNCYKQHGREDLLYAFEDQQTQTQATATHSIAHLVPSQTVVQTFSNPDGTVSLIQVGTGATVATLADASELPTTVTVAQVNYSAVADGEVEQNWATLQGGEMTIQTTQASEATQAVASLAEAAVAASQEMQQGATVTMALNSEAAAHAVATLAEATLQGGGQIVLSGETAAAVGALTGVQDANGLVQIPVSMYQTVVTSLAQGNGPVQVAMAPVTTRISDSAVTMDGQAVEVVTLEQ
Method in brief: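 Measured: fluorescent reporter-specific RT-PCR products from transfected HepG2 cells, separated by capillary electrophoresis. Exposure lasted 24 h. Analysis used bidirectional curve fitting with DMSO as negative control.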

[5] = ATG_NFI_CIS: Attagene CIS-FACTORIAL HepG2 Assay for human Nuclear Factor I (NFI) (AID 2282989); conditions: HepG2 cis-regulatory reporter, NFI response element transcription; actives raise or lower the signal
Method in brief: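 Multiplexed cis-reporter system in human HepG2 cells reports native TF activity as reporter mRNA induction 24 h post-dose. Fragments labelled with 6-FAM, HpaI-digested and resolved by capillary electrophoresis; activity fitted both directions versus DMSO.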

[6] = target: Myc proto-oncogene protein (Homo sapiens) (UniProt P01106); assay: ATG_Myc_CIS: Attagene CIS-FACTORIAL HepG2 Assay for human Myelocytomatosis (Myc) Proto-Oncogene Transcription Factor (AID 2282990); conditions: HepG2, Attagene cis-reporter transcription factor activity; actives raise or lower the signal
Chain of Myc proto-oncogene protein (Homo sapiens) (P01106 whole entry, looked up, the tested form may be a part): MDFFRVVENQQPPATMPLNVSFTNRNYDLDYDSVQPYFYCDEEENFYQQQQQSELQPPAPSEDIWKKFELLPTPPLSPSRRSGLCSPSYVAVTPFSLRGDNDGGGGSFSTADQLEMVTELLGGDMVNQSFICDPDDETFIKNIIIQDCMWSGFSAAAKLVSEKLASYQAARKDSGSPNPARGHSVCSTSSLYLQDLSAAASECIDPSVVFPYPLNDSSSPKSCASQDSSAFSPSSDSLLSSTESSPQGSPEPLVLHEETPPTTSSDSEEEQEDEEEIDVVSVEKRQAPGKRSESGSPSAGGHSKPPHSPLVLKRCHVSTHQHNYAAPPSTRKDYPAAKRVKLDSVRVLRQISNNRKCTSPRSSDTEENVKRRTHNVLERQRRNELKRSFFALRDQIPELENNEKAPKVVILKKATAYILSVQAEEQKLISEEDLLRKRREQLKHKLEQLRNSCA
Method in brief: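 Fluorescence intensity of reporter-specific cDNA fragments, separated by capillary electrophoresis, gives the signal. Transfected HepG2 cells carrying cis-promoter reporter constructs are incubated with compound for 24 h; DMSO serves as baseline.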

[7] = ATG_NF_kB_CIS: Attagene CIS-FACTORIAL HepG2 Assay for human Nuclear Factor Kappa B (NF-kB) (AID 2282991); conditions: HepG2 Attagene cis-factorial NF-kB reporter mRNA; actives raise or lower the signal
Method in brief: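 Fluorescence of labelled RT-PCR products separated by capillary electrophoresis gives reporter mRNA levels from transfected HepG2 cells exposed 24 h; values are fitted in both directions relative to DMSO.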

[8] = ATG_NRF2_ARE_CIS: Attagene CIS-FACTORIAL HepG2 Assay for human Nuclear Factor Erythroid 2 Related Factor 2 (NFR2) response to Antioxidant Response Elements (ARE) (AID 2282992); conditions: HepG2 Attagene ARE/NRF2 reporter, transcription factor activity; actives raise or lower the signal
Method in brief: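 Endogenous transcription factor activity in human liver HepG2 cells is tracked via a cis-element-driven reporter within a multiplexed set. mRNA induction is read by RT-PCR and capillary electrophoresis after 24 h, with DMSO as baseline.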

[9] = ATG_Oct_MLP_CIS: Attagene CIS-FACTORIAL HepG2 Assay for human Octamer-Binding Transcription Factor (Oct) (AID 2282993); conditions: HepG2 Attagene cis-factorial Oct reporter, mRNA; actives raise or lower the signal
Method in brief: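 After 24 h compound exposure, transfected HepG2 cells were lysed for total RNA; reporter-specific cDNA was PCR-amplified, fluorescently labelled and sized by capillary electrophoresis. Bidirectional curve fitting used DMSO as baseline.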

[10] = ATG_M_06_TRANS: Attagene TRANS-FACTORIAL HepG2 Assay for M06 Transcription Factor (Internal Marker) (AID 2282983; active = hit-call score of the fitted dose curve at least 0.9, where 1 is the maximum); conditions: HepG2 Attagene TRANS M06 internal marker reporter
Method in brief: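 Background-control reporter readout: after 24 h chemical exposure of transiently transfected HepG2 (GAL4-UAS reporter units), mRNA quantified by RT-PCR with fluorescent labeling and capillary electrophoresis. Gain-of-signal fitting against DMSO baseline.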

[11] = ATG_M_32_TRANS: Attagene TRANS-FACTORIAL HepG2 Assay for M32 Transcription Factor (Internal Marker) (AID 2282984; active = hit-call score of the fitted dose curve at least 0.9, where 1 is the maximum;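 also: transcript level of a background control reporter unit measured by RT-PCR and capillary electrophoresis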); conditions: HepG2 Attagene TRANS M32 internal marker reporter
Method in brief: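 Read-out: fluorescent reporter cDNA fragments resolved by capillary electrophoresis after RT-PCR of total RNA. Transfected HepG2 cells were exposed to chemical for 24 h. Activity scored in the positive direction relative to DMSO.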

[12] = target: Hepatocyte nuclear factor 4-alpha (Homo sapiens) (UniProt P41235); assay: ATG_HNF4a_TRANS: Attagene TRANS-FACTORIAL HepG2 Assay for human Hepatocyte Nuclear Factor 4 alpha (HNF4a) (AID 2282982; active = hit-call score of the fitted dose curve at least 0.9, where 1 is the maximum); conditions: HepG2 HNF4a transactivation reporter, mRNA readout
Chain of Hepatocyte nuclear factor 4-alpha (Homo sapiens) (P41235 whole entry, looked up): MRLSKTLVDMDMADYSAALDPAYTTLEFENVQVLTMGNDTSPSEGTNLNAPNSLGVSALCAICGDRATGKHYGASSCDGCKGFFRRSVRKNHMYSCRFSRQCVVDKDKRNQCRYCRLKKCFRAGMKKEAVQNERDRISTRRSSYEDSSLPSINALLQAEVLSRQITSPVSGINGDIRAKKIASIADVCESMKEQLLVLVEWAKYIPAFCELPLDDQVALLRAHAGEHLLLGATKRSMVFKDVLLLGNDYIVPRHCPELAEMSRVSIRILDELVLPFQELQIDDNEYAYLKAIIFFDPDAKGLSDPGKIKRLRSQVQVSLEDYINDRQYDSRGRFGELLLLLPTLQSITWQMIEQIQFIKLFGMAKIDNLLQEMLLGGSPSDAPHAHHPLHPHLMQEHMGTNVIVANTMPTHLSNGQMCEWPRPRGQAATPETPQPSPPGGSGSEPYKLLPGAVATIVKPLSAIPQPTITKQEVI
Method in brief: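 Transient MRTU transfection of HepG2, 24 h dosing. Readout: reporter mRNA via RT-PCR + capillary electrophoresis, fluorescence; activity fit upward relative to DMSO control.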

[13] = target: Nuclear receptor subfamily 4 group A member 2 (Homo sapiens) (UniProt P43354); assay: ATG_NURR1_TRANS: Attagene TRANS-FACTORIAL HepG2 Assay for human Nuclear Receptor Related Protein 1 (NURR1) (AID 2282985; active = hit-call score of the fitted dose curve at least 0.9, where 1 is the maximum); conditions: HepG2 Attagene TRANS reporter, mRNA readout
Chain of Nuclear receptor subfamily 4 group A member 2 (Homo sapiens) (P43354 whole entry, looked up, the tested form may be a part): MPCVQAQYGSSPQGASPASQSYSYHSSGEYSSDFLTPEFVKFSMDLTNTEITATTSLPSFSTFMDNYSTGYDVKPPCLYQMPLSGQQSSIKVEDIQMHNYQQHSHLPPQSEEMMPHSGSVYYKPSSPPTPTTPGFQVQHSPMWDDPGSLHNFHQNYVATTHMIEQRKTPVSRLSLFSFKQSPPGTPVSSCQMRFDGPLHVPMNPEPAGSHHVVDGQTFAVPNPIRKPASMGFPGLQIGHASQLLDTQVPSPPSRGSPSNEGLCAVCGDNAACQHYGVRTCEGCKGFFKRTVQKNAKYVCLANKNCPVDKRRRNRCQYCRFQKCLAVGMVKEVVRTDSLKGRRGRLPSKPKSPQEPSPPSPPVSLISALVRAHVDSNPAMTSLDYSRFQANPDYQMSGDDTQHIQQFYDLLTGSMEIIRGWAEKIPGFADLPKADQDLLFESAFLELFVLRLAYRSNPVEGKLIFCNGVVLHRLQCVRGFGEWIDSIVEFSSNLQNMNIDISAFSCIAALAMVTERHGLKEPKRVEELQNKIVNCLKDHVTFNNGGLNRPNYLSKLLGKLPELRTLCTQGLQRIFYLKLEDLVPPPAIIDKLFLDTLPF
Method in brief: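 Read-out: reporter mRNA induction by RT-PCR plus capillary electrophoresis with fluorescence detection, after 24 h dosing of transfected HepG2 cells. Exogenous NR-Gal4 chimera activity drives GAL4-UAS reporter; activity fitted upward versus DMSO.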

[14] = target: Cellular tumor antigen p53 (Homo sapiens) (UniProt P04637); assay: ATG_p53_CIS: Attagene CIS-FACTORIAL HepG2 Assay for human p53 Transcription Factor (AID 2282994); conditions: HepG2 p53 cis-element reporter, Attagene mRNA; actives raise or lower the signal
Chain of Cellular tumor antigen p53 (Homo sapiens) (P04637 whole entry, looked up, the tested form may be a part): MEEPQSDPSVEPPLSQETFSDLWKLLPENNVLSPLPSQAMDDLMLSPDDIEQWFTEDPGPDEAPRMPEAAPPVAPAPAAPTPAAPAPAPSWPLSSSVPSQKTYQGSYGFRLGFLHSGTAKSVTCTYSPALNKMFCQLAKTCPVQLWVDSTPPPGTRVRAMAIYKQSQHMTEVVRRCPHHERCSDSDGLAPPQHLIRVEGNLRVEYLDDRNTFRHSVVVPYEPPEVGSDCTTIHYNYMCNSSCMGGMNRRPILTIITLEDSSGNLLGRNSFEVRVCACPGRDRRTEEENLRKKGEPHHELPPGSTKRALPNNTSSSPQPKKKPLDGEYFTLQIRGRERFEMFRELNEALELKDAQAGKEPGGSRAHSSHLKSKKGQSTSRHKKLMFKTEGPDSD
Method in brief: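 Steps: transfect HepG2 with multiplexed cis reporter constructs; dose chemicals 24 h; extract RNA, reverse-transcribe, PCR-amplify reporter sequences; FAM-label, HpaI-digest, resolve fragments by CE. Activity fitted both directions relative to DMSO.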

[15] = target: Bile acid receptor (Homo sapiens) (UniProt Q96RI1); assay: ATG_FXR_TRANS: Attagene TRANS-FACTORIAL HepG2 Assay for Farnesoid X Receptor (FXR) (AID 2282979; active = hit-call score of the fitted dose curve at least 0.9, where 1 is the maximum;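 also: hits raise reporter mRNA above DMSO so AC50 marks FXR activation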); conditions: HepG2 Attagene TRANS FXR-GAL4 reporter transcription
Chain of Bile acid receptor (Homo sapiens) (Q96RI1 whole entry, looked up, the tested form may be a part): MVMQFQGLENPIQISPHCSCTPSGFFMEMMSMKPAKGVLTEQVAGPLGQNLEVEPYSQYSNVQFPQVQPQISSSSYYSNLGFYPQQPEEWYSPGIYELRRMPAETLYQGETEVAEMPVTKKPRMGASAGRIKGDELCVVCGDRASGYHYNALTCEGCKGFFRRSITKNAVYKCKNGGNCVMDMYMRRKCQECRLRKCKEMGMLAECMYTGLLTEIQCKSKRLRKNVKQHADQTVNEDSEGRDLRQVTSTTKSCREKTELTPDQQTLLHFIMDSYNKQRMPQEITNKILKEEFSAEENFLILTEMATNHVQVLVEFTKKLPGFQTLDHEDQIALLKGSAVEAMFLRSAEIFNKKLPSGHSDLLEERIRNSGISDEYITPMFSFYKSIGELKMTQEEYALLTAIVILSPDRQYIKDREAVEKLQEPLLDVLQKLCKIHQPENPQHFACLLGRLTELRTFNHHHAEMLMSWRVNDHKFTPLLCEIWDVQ
Method in brief: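 Reporter transcripts from transfected HepG2 cells were measured 24 h after dosing, using RT-PCR with capillary electrophoresis of 6-FAM-labelled fragments. The read-out reflects activity of exogenous FXR-Gal4 chimera on GAL4-UAS units, with induction relative to DMSO.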

[16] = target: Oxysterols receptor LXR-alpha (Homo sapiens) (UniProt Q13133); assay: ATG_LXRa_TRANS: Attagene TRANS-FACTORIAL HepG2 Assay for human Liver X Receptor alpha (LXRa) (AID 2282980; active = hit-call score of the fitted dose curve at least 0.9, where 1 is the maximum); conditions: HepG2 Attagene TRANS reporter, LXRa transactivation
Method in brief: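 Chemical-induced reporter mRNA measured by RT-PCR with fluorescent labelling and capillary electrophoresis after 24 h dosing of transiently transfected HepG2 cells expressing exogenous NR-Gal4 chimeras; increases scored against DMSO baseline.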

[17] = BSK_3C_TissueFactor: BioMAP Diversity Plus: 3C Assay for Tissue Factor Biomarker Activity (AID 2282997); conditions: BioMAP 3C HUVEC, tissue factor biomarker readout; actives raise or lower the signal
Method in brief: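 Tissue factor on primary human umbilical vein endothelium was read by ELISA 24 h after dosing, gain or loss relative to DMSO. Cytotoxicity ran alongside via SRB (0.1%, TCA-fixed, 560 nm).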

[18] = BSK_3C_uPAR: BioMAP Diversity Plus: 3C Assay for Urokinase-type plasminogen activator receptor (uPAR) Biomarker Activity (AID 2282998); conditions: BioMAP 3C HUVEC, uPAR biomarker ELISA; actives raise or lower the signal
Method in brief: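 Values derive from bidirectional curve fitting relative to DMSO, which served as baseline of activity. uPAR was measured by ELISA in human umbilical vein endothelial primary cultures 24 h after compound addition.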

[19] = BSK_3C_VCAM1: BioMAP Diversity Plus: 3C Assay for Vascular cell adhesion molecule 1 (VCAM1) Biomarker Activity (AID 2282999); conditions: BioMAP 3C HUVEC, VCAM1 ELISA, cytokine-stimulated; actives raise or lower the signal
Method in brief: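 HUVEC primary cells, 24 h compound exposure; VCAM-1 by ELISA; gain/loss of signal fitted bidirectionally vs DMSO baseline.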

[20] = BSK_4H_Eotaxin3: BioMAP Diversity Plus: 4H Assay for Eotaxin 3 Biomarker Activity (AID 2283000); conditions: primary human endothelial cells (HUVEC); actives raise or lower the signal
Method in brief: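 Human umbilical vein endothelial cells (BSK_4H system) dosed with test chemical; Eotaxin-3 (CCL26) measured by ELISA 24 h after dosing. Bidirectional curve fitting relative to DMSO negative control as baseline.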

Measured: AC50

CC(c1cc2ccccc2s1)N(O)C(N)=O (stereo not drawn)
inactive: [2] | [3] | [4] | [5] | [6] | [7] | [8] | [9]
active: [1] 100 µM

S=C(S)NCCNC(=S)S
inactive: [1] | [10] | [11] | [3] | [4] | [5] | [6] | [8] | [9]

N#Cc1ccccc1
not listed: [2] | [15] | [16] | [17] | [18] | [19] | [20]
inactive: all other assays above

O=Nc1ccc(Nc2ccccc2)cc1
active: [4] 56.3 µM | [5] 56.4 µM | [7] 12.1 µM | [8] 7.16 µM | [9] 33.4 µM | [14] 54.3 µM
inactive: [15] | [16] | [2] | [12] | [11] | [3] | [6]

O=[N+]([O-])c1cc(C(F)(F)F)ccc1Cl
active: [8] 50.9 µM
not listed: [2] | [3] | [7] | [13] | [15] | [16]
inactive: all other assays above

CCC(C)(O)CCC=C(C)C (stereo not drawn)
not listed: [2] | [12] | [15] | [16] | [17] | [18] | [19] | [20]
inactive: all other assays above

O=C1CCCCCCCCCCCCCCO1
active: [8] 74.4 µM | [9] 69.4 µM | [17] 26.5 µM | [18] 20 µM | [19] 17.9 µM | [20] 27.3 µM
inactive: [1] | [3] | [4] | [5] | [6] | [14]

CC(C)C[C@H]1C(=O)N2CCC[C@H]2[C@]2(O)O[C@](NC(=O)[C@@H]3C=C4c5cccc6[nH]c(Br)c(c56)C[C@H]4N(C)C3)(C(C)C)C(=O)N12
active: [4] 3.24 µM | [5] 3.81 µM | [8] 3.7 µM
inactive: [1] | [11] | [3] | [6] | [9]

CC(C)c1cccc(O)c1
inactive: [1] | [10] | [13] | [3] | [4] | [5] | [6] | [7] | [8] | [9] | [14]

O=C(O)c1cn(-c2ccc(F)cc2)c2cc(N3CCNCC3)c(F)cc2c1=O
not listed: [2] | [7] | [10] | [11] | [12] | [15] | [16]
inactive: all other assays above

CCC(=O)OCc1ccccc1
not listed: [2] | [7] | [12] | [13] | [15] | [16]
inactive: all other assays above
